Experimental findings from paper PMC6212790, “How bacterial xenogeneic silencer rok distinguishes foreign from self DNA in its resident genome” are described below.

In all, about 33,000 sequences were measured (“e-score”: median about -0.038, highest 2% from about 0.33 on). Shown is part of a subset that was picked to be rich in the highest values.

This test deals with T1, GST-Rok-C97-191 (Bacillus subtilis subsp. subtilis str. …, UniProt O34857 97-191).
T1 sequence: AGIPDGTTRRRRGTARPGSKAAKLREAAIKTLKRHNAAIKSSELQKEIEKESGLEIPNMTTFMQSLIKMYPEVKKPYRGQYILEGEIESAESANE
The experiment in a line: protein binding microarray; Rok is a gene silencer of Bacillus subtilis; high values mean tight binding. The note with it: protein: recombinant; tags: GST (pTH5325, pDEST15-Magic modified); dsDNA, one strand shown. The method, boiled down:
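Every oligonucleotide joins a 25-mer constant primer to a 35-mer variable part drawn from a de Bruijn sequence of order 10, so each non-palindromic 8-mer appears at least 32 times and each palindromic 8-mer 16 times. The preference for every 8-mer is reported as a unitless, rank-based enrichment score (E-score). This score spans 0.5 for the most favored 8-mer to −0.5 for the most disfavored.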
As to ACACACCC, the binding signal worked out at -0.0492 E-score.
On to AAAGTAGT, for which the binding signal was found to be 0.328 E-score.
In the case of AGTGGATG, the binding signal was -0.131 E-score.
Consider ATTCTAGC, for which the binding signal was determined as 0.249 E-score.
As for AATAGAAA, the binding signal was determined as 0.388 E-score.
Regarding AACAACTA, the binding signal worked out at 0.266 E-score.
To ATATGGTA belongs 0.331 E-score; to GTGACCGA, 0.048 E-score; to GGTATAAC, 0.266 E-score.
Regarding CGAATTAG, the binding signal was 0.279 E-score.
In the case of CTAGTTCC, the binding signal is 0.262 E-score.
Take AGCGTAAG: the binding signal was found to be -0.0539 E-score.
To AAGTAGAA belongs 0.363 E-score.
Take AGAAATAG: the binding signal is 0.326 E-score.
With CATATATC, the binding signal amounted to 0.279 E-score.
To ACGTAGAT belongs 0.219 E-score; to ACCACCAT, -0.0276 E-score.
In the case of AGCGTTTG, the binding signal came to 0.0655 E-score.
Consider TATAAATA, for which the binding signal was 0.381 E-score.
Turning to CACAAGTG, the binding signal was determined as -0.00102 E-score.
GAATGTAA: the binding signal came to 0.173 E-score.
On to TACTAAAA, for which the binding signal turned out to be 0.421 E-score.
In the case of CACAAGAA, the binding signal was determined as -0.0545 E-score.
With AGGTAGTA, the binding signal was 0.328 E-score.
AACTAGTT: the binding signal is 0.439 E-score.
Take ACGTAAGT: the binding signal was -0.0408 E-score.
Turning to ACGTATAT, the binding signal turned out to be 0.373 E-score.
Consider CGATGACC, for which the binding signal amounted to -0.125 E-score.
To CAAGGATG belongs -0.044 E-score.
For CTGCGCCC, the binding signal amounted to -0.144 E-score.
To GTATCGTA belongs 0.268 E-score.
To ATATATAG belongs 0.379 E-score; to AAATACAT, 0.359 E-score; to TGAATTAA, 0.0945 E-score.
As to GGATACTA, the binding signal is 0.167 E-score.
As for GTTCAGCA, the binding signal was 0.0486 E-score.
As to CACGGGCA, the binding signal is -0.13 E-score.
Turning to AATCTATA, the binding signal is 0.4 E-score.
Consider GGTACTAA, for which the binding signal stood at 0.249 E-score.
CATTTACA: the binding signal turned out to be 0.277 E-score.
To GACTAGGA belongs -0.0139 E-score.
As to CGATATTA, the binding signal is 0.286 E-score.
Consider ATATTCTA, for which the binding signal is 0.408 E-score.
In the case of GATTTGCC, the binding signal is -0.0374 E-score.
Consider GCAGATAA, for which the binding signal was 0.127 E-score.
On to GATAAGTA, for which the binding signal worked out at 0.238 E-score.
Consider ACTACTAA, for which the binding signal worked out at 0.379 E-score.
Regarding GGTAGTTA, the binding signal came to 0.4 E-score.
As to TGGCAAAA, the binding signal was 0.122 E-score.
To CCTTACCA belongs -0.0792 E-score.
Turning to CCTCGCTC, the binding signal came to -0.125 E-score.
Consider TAAATTTA, for which the binding signal came out at 0.405 E-score.
As for CAAAACTC, the binding signal is 0.162 E-score.
On to GGCATTCA, for which the binding signal was -0.0675 E-score.
On to CTTGAAGA, for which the binding signal is -0.0244 E-score.
To TACAATAA belongs 0.108 E-score; to AAATAATA, 0.317 E-score.
In the case of AACAACAA, the binding signal was 0.1 E-score.
To CTGATATA belongs 0.258 E-score; to CAAACTCC, -0.063 E-score; to CACTGACG, 0.009 E-score.
On to TCCCTAAA, for which the binding signal worked out at -0.186 E-score.
TAGCTACA: the binding signal worked out at 0.353 E-score.
Regarding AATTATAC, the binding signal is 0.348 E-score.
As for AGATTCTA, the binding signal turned out to be 0.356 E-score.
In the case of CATATCGA, the binding signal came to 0.0885 E-score.
As for CCTGTATA, the binding signal stood at 0.157 E-score.
Regarding GATTTACC, the binding signal was 0.187 E-score.
Take AATCTGTG: the binding signal is -0.0756 E-score.
On to GTTTAGTA, for which the binding signal was 0.31 E-score.
With CCTTCTAC, the binding signal came out at 0.235 E-score.
As to AGTGCACT, the binding signal was found to be 0.024 E-score.
In the case of ACTAGCTA, the binding signal is 0.397 E-score.
To CGAGTAAA belongs 0.128 E-score; to AGCTAGGA, -0.00935 E-score.
To ATTTTACC belongs 0.322 E-score.
CCTAGATC: the binding signal was 0.0939 E-score.
To AGCTAATA belongs 0.366 E-score; to CATTAGTA, 0.26 E-score.
To AATATTGT belongs 0.372 E-score; to ATGGCACC, -0.0965 E-score; to AAACAGCC, -0.174 E-score.
As to CATAGACA, the binding signal was -0.0183 E-score.
Take CGCTAGTC: the binding signal was -0.137 E-score.
To AACCAGCA belongs 0.0878 E-score; to CTTCCTCA, -0.0806 E-score; to AATAGCTA, 0.329 E-score.
Consider AACTAAAA, for which the binding signal is 0.347 E-score.
On to AGGTATAC, for which the binding signal was 0.19 E-score.
In the case of CGATAAGA, the binding signal came to 0.0724 E-score.
In the case of TAACCGTA, the binding signal is 0.169 E-score.
Take TCATTCCA: the binding signal was found to be -0.0328 E-score.
Consider CTAGAGAC, for which the binding signal amounted to 0.0353 E-score.
To CTGCGTAC belongs -0.112 E-score; to ACCTACCT, 0.154 E-score.
In the case of ATGCGGCG, the binding signal is -0.186 E-score.
To AGGTTGCG belongs -0.0431 E-score; to AGAGCCAA, -0.0861 E-score.
To GTAATAAC belongs 0.0936 E-score.
AAAACTAT: the binding signal amounted to 0.415 E-score.
To CTGGCGAC belongs -0.196 E-score; to GATAGTCA, 0.000914 E-score; to ATTTCTAC, 0.353 E-score.
To ATTAGTAG belongs 0.319 E-score; to ACTAATAG, 0.292 E-score.
As for AATTATAG, the binding signal was 0.303 E-score.
Consider GGTAGAGA, for which the binding signal was 0.173 E-score.
To CTGAACGC belongs -0.149 E-score; to ATTACTAG, 0.392 E-score; to GAATCGCA, -0.139 E-score.
To TACTATAA belongs 0.408 E-score; to CTACTTCA, 0.207 E-score; to AGAAGAAA, 0.00841 E-score.
As to CTCCACTA, the binding signal was 0.107 E-score.
To ACATCAAA belongs 0.02 E-score.
To CAGCCTTA belongs -0.151 E-score.
Turning to AGTTCTAC, the binding signal came to 0.386 E-score.
For ACTATAGC, the binding signal came to 0.207 E-score.
To AATAGCGC belongs 0.114 E-score; to CAACTACA, 0.234 E-score.
On to AGGTAGAA, for which the binding signal amounted to 0.433 E-score.
On to GGTATATA, for which the binding signal is 0.406 E-score.
For CAAATATC, the binding signal stood at 0.231 E-score.
On to CCATGCTA, for which the binding signal is 0.153 E-score.
To AATACTAC belongs 0.383 E-score; to GTACTGTA, 0.219 E-score.
To GAACTATA belongs 0.29 E-score; to CGACTCTA, -0.0898 E-score.
Take ACTCTACT: the binding signal worked out at 0.273 E-score.
As for ACTAGATG, the binding signal was 0.317 E-score.
As to ACAAAGTA, the binding signal turned out to be 0.275 E-score.
GCATATTA: the binding signal was 0.153 E-score.
Consider GTACCTAA, for which the binding signal stood at 0.155 E-score.
To AAACTACC belongs 0.473 E-score.
To CTAATCTA belongs 0.348 E-score; to GACTCATA, -0.063 E-score; to GTATATGA, 0.224 E-score.
Consider AGTTATAC, for which the binding signal was 0.241 E-score.
With CCTAATTA, the binding signal was 0.28 E-score.
To TAATTCCA belongs 0.207 E-score; to ACGGCAAT, 0.0959 E-score.
For TCGTAGAA, the binding signal was 0.236 E-score.
To GCTCACTA belongs 0.0154 E-score; to ATAGGTAC, 0.257 E-score; to ACTAACTA, 0.367 E-score.
To ATTTATAA belongs 0.294 E-score.
As to ATGATATG, the binding signal stood at 0.226 E-score.
Take GACAGCGA: the binding signal is -0.193 E-score.
Regarding CGAAGTCC, the binding signal came to -0.0993 E-score.
As to CTAAAAAA, the binding signal was 0.168 E-score.
On to GACTTATA, for which the binding signal stood at 0.279 E-score.
With TGCGCTAA, the binding signal is -0.0024 E-score.
With ATACTGAA, the binding signal is 0.0579 E-score.
In the case of AATGATGA, the binding signal came out at 0.00727 E-score.
For CCGATATC, the binding signal came out at 0.0718 E-score.
Take GTGTAGAA: the binding signal is 0.293 E-score.
For CCGTAGAA, the binding signal is 0.289 E-score.
For GTAGAAAA, the binding signal was determined as 0.384 E-score.
Regarding AACCGGTT, the binding signal came to 0.0733 E-score.
As for ATACTAGC, the binding signal was 0.288 E-score.
As for GAGTTCAC, the binding signal was 0.0331 E-score.
To AGATACCG belongs 0.171 E-score; to AAATAGTA, 0.427 E-score; to GTCTATCA, -0.0797 E-score.
Take GGTAATTA: the binding signal came to 0.395 E-score.
Consider ACTAATGC, for which the binding signal is 0.262 E-score.
Take AATATAGG: the binding signal was 0.0639 E-score.
In the case of TAAGCATA, the binding signal was determined as 0.00925 E-score.
As to GAATCGGA, the binding signal came to -0.078 E-score.
To CTAGTACA belongs 0.265 E-score; to AAAACTAA, 0.255 E-score; to CATCTGAA, -0.0216 E-score.
